NS1 inh: inhibitors of influenza NS1 protein function | AID 2326 | 270,000 compounds, 0.4% hits | Potency, µM (doses to about 46.1 µM), inactives show top-dose activity, positive = more growth; calls by dose curve; further: actives are rising curves; nearly all actives have a fitted effect of over 50% in size
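Compounds were scored for reversing the slow growth caused by influenza A NS1 in S. cerevisiae, measured by optical density at 600 nm. Assay medium contained 2% galactose at pH 6.0; NS1-free yeast of the same strain were the positive control.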
Pf growth 96h: inhibits malaria parasite growth, 96 h; AID 504834; 320,000 compounds, 6.9% hits; Potency, µM (titrated, usually from 28.7 µM), inactives show top-dose activity change, negative = inhibition, usual class: inhibitors; P. falciparum luciferase reporter growth, 96 h; further: on the % scale 0 is the no-effect control and ±100 the full control effect
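96 h incubation, 37 C, 5% CO2, of luciferase-reporter P. falciparum-infected RBCs (2% hematocrit, 0.05% parasitemia final) with test compounds; endpoint luminescence.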
Pf growth 48h: inhibits P. falciparum growth in the first generation, 48 h. P. falciparum luciferase growth in erythrocytes, 48 h. Potency, µM (doses to about 28.7 µM), for the others: at the highest dose activity change, negative = inhibition, most hits filed as inhibitors. 310,000 compounds, 5.9% hits; further: on the % scale 0 is the no-effect control and ±100 the full control effect
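First compound was added to culture medium, then infected red cells at 0.1% parasitemia and 2% hematocrit (final). After incubation at 37 C under 5% CO2, luciferase detection reagent was dispensed and light output recorded.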
Sm TGR inh: inhibitors of Schistosoma mansoni thioredoxin glutathione reductase | 360,000 compounds, 3% hits | Q962Y6 | AID 485364 | purified TGR, DTNB reduction, TNB absorbance 405 nm | Potency, µM (highest dose often 114 µM), for the others: at the top dose activity change, negative = inhibition, usual class: inhibitors; further: on the % scale 0 is the no-effect control and ±100 the full control effect; nearly all actives have a fitted effect of over 60% in size
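First, TGR (20 nM dispensed) and NADPH were mixed with compound. Second, a 15 min room-temperature incubation followed. Third, further NADPH and then DTNB were added to start the reaction. Finally, TNB absorbance was monitored kinetically.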
AMA1-RON2 inh: disrupts binding of P. falciparum AMA1 to RON2. AlphaScreen AMA1-biotinylated RON2 peptide binding. Potency, µM (series often up to 58.2 µM), for inactives: at the highest dose activity change, negative = inhibition, hits mostly inhibitors. 360,000 compounds, 0.2% hits. AID 720542;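 further: 0% = vehicle wells and -100% = peptide control; nearly all actives have a fitted effect of over 45% in size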
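AMA1 (3D7) with his tag at 25 nM final met compounds first, then biotinylated RON2 peptide at 25 nM; detection used donor plus acceptor beads, 10 µg/mL apiece, read by AlphaScreen after 30 min at room temperature.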
Starred values were filed as active, the others as inactive; ? = inconclusive; . = no result shown; [ ] = dose if it differs, or a comment. Shown are actives, neighbours in structure and some others; about 11% of the full set was active somewhere. Unless noted, the call rests on the fitted dose curve; in most records, active means well fitted curve in the direction sought with a large enough effect; inconclusive means small, poorly fitted or top-dose-only effect, or another doubt; inactive means no such curve, though single readings can be large; an effect the other way counts as inactive or inconclusive. Potency means the concentration at half of the fitted maximal effect.

SMILES	NS1 inh	Pf growth 96h	Pf growth 48h	Sm TGR inh	AMA1-RON2 inh
Cc1cccc(-n2ncc3c(N4CCN(c5ccccc5)CC4)ncnc32)c1	.	.	.	4%	.
CCOc1ccc(NC(=S)Nc2ccc(C)c([N+](=O)[O-])c2)cc1	-3%	2.1µM*	.	-16%	33%
COc1ccccc1CNC(=O)C(=O)NCC(c1cccs1)S(=O)(=O)c1ccccc1 (stereo not given)	.	.	.	-9%	.
NC(=O)c1ccc(NC(=O)COc2coc(CN3CCc4ccccc4C3)cc2=O)cc1	.	?	?	-1%	-19%
COc1cc(OC)c(N(C)S(=O)(=O)c2cccc(C(=O)Nc3nnc(C4CC4)s3)c2)cc1Cl	-4%	?	13µM*	0%	2%
Cc1nc2c3c(sc2c(=O)[nH]1)NC(=O)CC3c1ccccc1Cl (stereo not given)	1%	41%	2%	-13%	-6%
Cc1ccc(N(C(=O)CCl)C(C(=O)NC2CCCCC2)c2cccnc2)cc1C (stereo not given)	18%	?	?	14µM*	-6%
CNC(=S)N(CCc1c(C)[nH]c2ccccc12)Cc1cccnc1	1%	?	?	-5%	-22%
C=CCOCC(O)Cn1c(N2CCCC2)nc2c1c(=O)[nH]c(=O)n2C (stereo not given)	12%	6.6µM*	5%	-2%	9%
O=NN1CCN(c2ccncc2S(=O)(=O)N2CCCCC2)CC1	0%	-22%	-6%	4%	-1%
OC(COC(c1ccc(Cl)cc1)c1ccc(Cl)cc1)CN1CCN(c2ccccn2)CC1 (stereo not given)	-57%	?	?	-2%	28µM*
O=[N+]([O-])c1ccc(/C=N/Nc2nc(NCc3ccccc3)nc(N3CCOCC3)n2)cc1	.	16%	13µM*	2%	15%
CCN(CC#CCC(O)(c1ccccc1)c1ccccc1)C(C)C	-6%	?	8.3µM*	-23%	-4%
Cc1ccc(N2C(SCC(=O)O)=NC(=Nc3cccc(C)c3)C23CCCC3)cc1	.	-7%	31%	-12%	1%
C[N+]1(CC(COCc2ccccc2)OC(=O)Cc2ccccc2)CCOCC1 (stereo not given)	-3%	?	13µM*	-1%	-9%
CCN1CCN(C(=O)/C=C/c2ccc(C)o2)CC1	-6%	-6%	9%	?	-6%
O=C(COC(=O)c1ccc([N+](=O)[O-])o1)NCCCc1ccccc1	.	.	.	.	-8%
COc1cc(-c2cc3n(C)c(C)c(CCC(=O)NCc4ccccc4)c(=O)n3n2)cc(OC)c1OC	.	.	.	10%	.
N#C/C(=C/C=C/c1ccccc1)C(=O)Nc1ccccc1	18%	?	3.3µM*	0%	-3%
CN(C)S(=O)(=O)c1ccc(C(=O)Nc2nnc(-c3cccs3)o2)cc1	.	?	13µM*	-13%	73%
CC(C)Oc1ccc(CNC(=O)CCC(=O)N2CCSc3ccccc32)cc1	8%	37%	13%	-4%	-5%
COc1ccc(-c2nn(-c3ccccc3)cc2/C=N/O)cc1OC	-5%	3%	-13%	2%	-10%
COc1cc(SC#N)ccc1N=Cc1c(C)[nH]n(-c2cccc3ccccc23)c1=O	-2%	0.74µM*	9.3µM*	-3%	-8%
Cc1cccc(C)c1NC(=O)CNC(=O)c1ccc(COc2ccccc2)o1	.	39%	-6%	2%	18%
CN(C)C(CNC(=O)CSc1nc2sc3c(c2c(=O)n1C)CCCC3)c1ccccc1 (stereo not given)	.	12µM*	?	-3%	38%
SMILES	NS1 inh	Pf growth 96h	Pf growth 48h	Sm TGR inh	AMA1-RON2 inh
O=C(CC(C(=O)O)c1cccc(Cl)c1)c1ccccc1 (stereo not given)	-1%	25%	-6%	5%	7%
Cc1ccc(Nc2sc(C(=O)c3ccccc3)c(N)c2C(=O)NC(C)C)cc1	.	.	.	32µM*	.
CCN(CC)CCCN1C(=O)C(=O)/C(=C(/O)c2ccc3c(c2)OCO3)C1c1ccccn1 (stereo not given)	10%	.	.	.	.
CCCCCOc1ccc(C(=O)OC(C)C(=O)NCc2ccco2)cc1 (stereo not given)	-19%	13µM*	?	-4%	-18%
O=C(c1ccc(Cl)cc1)C1CCN(C(=O)c2ccccc2F)CC1	.	.	.	.	3%
O=C(COc1ccc(NS(=O)(=O)c2ccc(F)cc2)cc1)N1CCOCC1	2%	66%	3%	10%	5%
O=C(CN1C(=O)NC2(CCCCC2)C1=O)Nc1ccc2c(c1)OCCCO2	.	480%	423%	-32%	-2%
CCOc1ccc(NC(=O)c2ccc3c(=O)n4nc(Nc5ccccc5C)sc4nc3c2)cc1	.	.	.	5%	.
COc1ccc(CC(=O)Nc2ccccc2NC(=O)Cc2ccc(OC)cc2)cc1	1%	20%	6.6µM*	5%	0%
CN(c1ccccc1)S(=O)(=O)c1cccc(C(=O)NC2CCCC2)c1	.	.	.	.	12%
O=C(CNC(=O)c1ccc(Cl)cc1)N/N=C/c1cccnc1	8%	4%	9%	2%	11%
Cc1cc(O)c(C(c2cccc(F)c2)N2CCC(C)CC2)c(=O)n1Cc1ccco1 (stereo not given)	.	.	.	25µM*	.
Oc1ccc(NCc2ccc(OCc3ccccc3)cc2)cc1	-4%	3%	1%[0.00184 µM]	7.1µM*	42%
CCOC(=O)C1=C(CNCc2ccc(C)cc2)NC(=O)NC1c1cc(C)ccc1C (stereo not given)	14%	3.3µM*	.	-1%	9%
S=C(/N=c1/sccn1Cc1ccccc1)NC1CC1	-37%	12µM*	?	-14%	-3%
N#Cc1ccc(C(=O)N(Cc2ccco2)c2c(N)n(Cc3ccccc3)c(=O)[nH]c2=O)cc1	.	?	2%	-28%	-2%
CC(=O)Nc1cc2nc(C)n(Cc3ccccc3)c2nc1C	5%	?	.	4%	0%
COc1cc2nc(SCC(N)=O)n(CCC3=CCCCC3)c(=O)c2cc1OC	-2%	13µM*	-12%	7%	-1%
Cc1ccc(C(=O)NC(C(=O)Nc2ccccc2)c2ccccc2)cc1 (stereo not given)	?	-7%	9.3µM*	23%	8%
COc1ccc(CCNC(=O)C(C)n2nc(C)c3c(C)n(-c4ccc(C)cc4)nc3c2=O)c(OC)c1 (stereo not given)	11%	3.3µM*	13µM*	-2%	-4%
COc1ccccc1NC(=S)NCc1ccco1	5%	.	13%	35µM*	-1%
CC1=NN(C(N)=S)C(=O)C1N=Nc1c(Br)cc(Br)cc1Br (stereo not given)	-94%	-20%	15%	-1%	63%
CC(C)OCc1c(C(=O)Nc2nccs2)oc2ccccc12	.	-11%	?	0%	55%
CC[C@@H](C)C(NC(=O)OC(C)(C)C)c1cn([C@@H](CCCCNC(=O)OC(C)(C)C)C(=O)N2CCN(C(=O)OC(C)(C)C)CC2)nn1 (stereo not given in full)	-2%	4.1µM*	?	-2%	3%
CC1=CC(=O)C(C(C)C)=C/C1=N/OC(=O)c1cccc([N+](=O)[O-])c1	-69%	?	.	45µM*	0%
CC1C(=O)CCN(C(C)(C)C)C1C (stereo not given)	-3%	8.3µM*	?	1%	5%

Screening results as filed in PubChem.
